Source: PubChem BioAssay (NCATS)
Records with an inconclusive call do not appear. Values without a mark were called inactive. Calls of active or inactive are those of the source. Calls follow the shape of the dose curve; as a rule, active = well fitted inhibition curve with a large enough effect; inconclusive = small, poorly fitted or top-dose-only effect; inactive = flat fitted curve, though single readings scatter.

tested on: HEK293; test: Cytotoxic Profiling of Annotated Libraries Using Quantitative High-Throughput Screening (AID 1296008); conditions: Five cell lines viability, CellTiter-Glo ATP luminescence, 48-72 h; max response: active compounds read low; also: nearly all actives have a fitted effect of over 60% in size
In short: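 Compounds were pin-transferred onto cells and incubated 48 or 72 hr at 37 degree Celsius, 95% humidity. CellTiter-Glo was added, plates sat 10 min at room temperature, then ATP-coupled luminescence was imaged as the viability read-out.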
% is scaled to controls: 0 for no effect and ±100 for the full control effect; potency is read from the fitted curve at half-maximal effect.

Row | SMILES | outcome | max response [%] | Potency
1 | CC(C)(C)C(=O)OCOC(=O)C1N2C(=O)CC2S(=O)(=O)C1(C)C (stereo unspecified) | inactive |  | 
2 | CN1C(CSCC(F)(F)F)Nc2cc(Cl)c(S(N)(=O)=O)cc2S1(=O)=O (stereo unspecified) |  | 1.71 | 
3 | COc1ccccc1N1CCN(CCN2C(=O)CC3(CCCC3)CC2=O)CC1 | inactive |  | 
4 | Nc1nnnn1-c1ccccc1 |  | -1.05 | 
5 | C=CCOc1cc(Cl)ccc1C(=O)NCCN(CC)CC |  | -33.1 | 
6 | OCCCc1ccccc1 |  | -4.71 | 
7 | CC(=O)N(CC(O)CO)c1c(I)c(C(=O)NCCO)c(I)c(C(=O)NCC(O)CO)c1I (stereo unspecified) |  | 2.15 | 
8 | CN1C(=O)CC(C)(c2ccccc2)C1=O (stereo unspecified) |  | 1.84 | 
9 | CC(C(=O)O)c1ccc(/C=C2\CCCCC2=O)cc1 (stereo unspecified) |  | -12.2 | 
10 | O=C(COCCOCCOCC(=O)Nc1c(I)cc(I)c(C(=O)O)c1I)Nc1c(I)cc(I)c(C(=O)O)c1I |  | 0.699 | 
11 | CCO[C@H](Cc1ccc(OCCc2ccc(OS(C)(=O)=O)cc2)cc1)C(=O)O |  | -6.35 | 
12 | O=C(OCC1(COC(=O)c2cccnc2)CCCC(COC(=O)c2cccnc2)(COC(=O)c2cccnc2)C1O)c1cccnc1 |  | -9.95 | 
13 | OC(CCCN1CCCCC1)(c1ccccc1)c1ccccc1 |  | -39.9 | 
14 | C1=CC2C3C=CC(C3)C2C1 (stereo unspecified) | inactive |  | 
15 | C[N+]1(CC2COC(c3ccccc3)(c3ccccc3)O2)CCCCC1 (stereo unspecified) |  |  | 10 µM (active)
16 | CC(C)=CCC/C(C)=C/CC/C(C)=C/CCC(=O)OC/C=C(\C)CCC=C(C)C |  | -2.81 | 
